# Assay results from PubChem BioAssay (EPA / NIEHS).
# The source made the active and inactive calls. Rule for the calls: active = hit-call score of the fitted dose curve at least 0.9, where 1 is the maximum; inactive = score below 0.9.
# Target: Hypoxia-inducible factor 1-alpha (Homo sapiens) (UniProt Q16665)
# Experiment: ATG_HIF1a_CIS: Attagene CIS-FACTORIAL HepG2 Assay for human Hypoxia Inducible Factor 1 (HIF1A) (AID 2282951)
# Conditions: HepG2 Attagene cis-factorial HIF1a reporter transcription; actives raise or lower the signal
# Method: ATG_CIS is a cell-based, multiplexed-readout assay that uses HepG2, a human liver cell line, with measurements taken at 24 hours after chemical dosing in a 24-well plate.ATG_HIF1a_CIS is one of 52 assay component(s) measured or calculated from the ATG_CIS assay. It is designed to make measurements of mRNA induction, a form of inducible reporter, as detected with fluorescence intensity signals by Reverse transcription polymerase chain reaction (RT-PCR) and Capillary electrophoresis technology.Data from the assay component ATG_HIF1a_CIS was analyzed into 1 assay endpoint. This assay endpoint, ATG_HIF1a_CIS, was analyzed with bidirectional fitting relative to DMSO as the negative control and baseline of activity. Using a type of inducible reporter, measures of mRNA for gain or loss-of-signal activity can be used to understand the reporter gene at the transcription factor-level as they relate to the gene HIF1A. Furthermore, this assay endpoint can be referred to as a primary readout, because this assay has produced multiple assay endpoints where this one serves a reporter gene function. To generalize the intended target to other relatable targets, this assay endpoint is annotated to the dna binding intended target family, where the subfamily is basic helix-loop-helix protein.
# Human liver HepG2 cells are transiently transfected with multiple reporter transcription units (MRTUs) in 6-well plates using FuGene 6 reagent (Roche; 3 ml FuGene/1 mg DNA). The MRTU constructs are regulated by a cis-regulating element (promoter). […] A major difference between the CIS and TRANS system is that in CIS activities of endogenous TFs are measured, whereas the TRANS assay evaluates changes in activities of exogenous, chimeric NR-Gal4 proteins. […] At the end of 24 hour incubation, total RNA was isolated using TriZol reagent (Invitrogen). The isolated RNA is then reverse-transcribed using oligo(dT) primer and Mo-MLV reverse transcriptase (Invitrogen) with DNAse I (Ambion) treatment for 30 min. The one-tenth of the produced cDNA was amplified by PCR using Taq DNA polymerase (Invitrogen) and two reporter sequence-specific primers. The PCR products were fluorescently labeled by primer extension with 6-arboxyfluorescein (6-FAM) 5'-labeled reporter sequence-specific primer (2 min at 95 C, 20 s at 68 C and 10 min at 72 C) and these products were digested with 5U of HpaI (New England Biolabs) for 2h at 37 C. The fragments were purified using Qiaquick PCR columns (Qiagen), analyzed on an ABI 3130xL genetic analyzer (Applied Biosystems) with peak positions identified by using a set of X-rhodamine (ROX)-labeled MapMarker1000 molecular weight standards (BioVentures). The raw capillary electrophoresis data was processed using Attagraph software (Attagene).
# Sequence of Hypoxia-inducible factor 1-alpha (Homo sapiens) (Q16665 whole entry, looked up): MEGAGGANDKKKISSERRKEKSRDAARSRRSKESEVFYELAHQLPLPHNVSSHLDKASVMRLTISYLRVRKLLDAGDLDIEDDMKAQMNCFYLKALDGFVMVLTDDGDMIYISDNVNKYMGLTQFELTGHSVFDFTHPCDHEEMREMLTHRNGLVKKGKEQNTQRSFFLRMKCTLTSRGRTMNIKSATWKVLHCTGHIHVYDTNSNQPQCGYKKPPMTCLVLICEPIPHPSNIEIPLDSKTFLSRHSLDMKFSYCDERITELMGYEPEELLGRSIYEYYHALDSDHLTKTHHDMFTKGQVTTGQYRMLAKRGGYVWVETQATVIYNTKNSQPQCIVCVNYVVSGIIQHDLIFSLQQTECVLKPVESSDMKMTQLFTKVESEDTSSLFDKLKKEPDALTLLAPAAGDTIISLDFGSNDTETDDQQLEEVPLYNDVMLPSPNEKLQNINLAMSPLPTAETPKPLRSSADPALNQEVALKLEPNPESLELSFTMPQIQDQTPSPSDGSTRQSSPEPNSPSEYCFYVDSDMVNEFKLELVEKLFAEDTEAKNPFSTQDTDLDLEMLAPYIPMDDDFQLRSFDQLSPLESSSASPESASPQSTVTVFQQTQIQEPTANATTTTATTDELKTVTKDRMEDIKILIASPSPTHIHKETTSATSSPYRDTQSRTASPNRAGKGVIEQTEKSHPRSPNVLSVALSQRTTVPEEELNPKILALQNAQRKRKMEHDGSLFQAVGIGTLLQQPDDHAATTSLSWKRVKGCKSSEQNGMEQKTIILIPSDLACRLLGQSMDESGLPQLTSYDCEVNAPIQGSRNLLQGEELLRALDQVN
SMILES,outcome,AC50
N#CC(Br)Br,inactive,
Nc1ccc(Cc2ccc(N)cc2)cc1,inactive,
CCN(CC)N=O,inactive,
CN(C)c1ccc(C(=O)c2ccc(N(C)C)cc2)cc1,inactive,
CCC12COCN1COC2,inactive,
CCOc1cccc(C2(N3CCN(c4ccccc4)CC3)CCC(C)CC2)c1 (stereo not given),inactive,
CNC(=O)Oc1cccc2c1OC(C)(C)C2,inactive,
N#CC(Br)(Br)C(N)=O,inactive,
CCCCCCCCn1sccc1=O,inactive,
CCCCOC(=O)c1ccccc1C(=O)OCc1ccccc1,inactive,
Cc1cc(N=Nc2ccccc2C)ccc1N,,24.7 µM (active)
CCNS(=O)(=O)C(F)(F)C(F)(F)C(F)(F)C(F)(F)C(F)(F)C(F)(F)C(F)(F)C(F)(F)F,inactive,
C[C@]12C=CC3=C4CCC(=O)C=C4CC[C@H]3[C@@H]1CC[C@@H]2O,inactive,
COc1cc(C=O)cc2c1[C@H](COC(N)=O)[C@]1(OC(C)=O)ON2C[C@H]2[C@@H]1N2C(C)=O,,0.155 µM (active)
ClCCOCCCl,inactive,
c1ccc(C2CO2)cc1 (stereo not given),inactive,
Cc1ccc(N=C=O)cc1N=C=O,inactive,
CCC[CH2][Sn]([Cl])([CH2]CCC)[CH2]CCC,inactive,
CCCSC(=O)N(CCC)CCC,inactive,
c1ccc2c(c1)oc1ccccc12,inactive,

SMILES,outcome,AC50
OCCOCCO,inactive,
O=C(Oc1ccc(Br)cc1)N1CCN2CCC1CC2,,34.6 µM (active)
CC(C)(C)C(O)(CCc1ccc(Cl)cc1)Cn1cncn1 (stereo not given),inactive,
CN(C)C(=O)Nc1ccc(Cl)cc1,inactive,
CC(C)(OOC(C)(C)c1ccccc1)c1ccccc1,inactive,
[Cl-].[Cl-].[Hg+2],,33.4 µM (active)
Nc1ccc([N+](=O)[O-])cc1,inactive,
Cc1ccc([N+](=O)[O-])cc1,inactive,
Nc1ccc(Cl)cc1N,,27.6 µM (active)
Oc1ccccc1Cl,inactive,
O=C1CCCO1,inactive,
CN(C)c1ccccc1,inactive,
O=C(N[C@H](c1ccccc1)[C@@H]1CN2CCC1CC2)c1c(Cl)ccc(C(F)(F)F)c1Cl,,0.207 µM (active)
COP(=S)(OC)SCN1C(=O)c2ccccc2C1=O,inactive,
Brc1ccc(Oc2ccccc2)cc1,inactive,
Cc1ccc(N)cc1,inactive,
CCCCCCCCOC(=O)c1ccc(C(=O)OCCCCCCCC)c(C(=O)OCCCCCCCC)c1,,23.7 µM (active)
c1ccc2c(c1)-c1cccc3cccc-2c13,inactive,
CC(C)COC(=O)c1ccccc1C(=O)OCC(C)C,inactive,
Clc1ccc(C(c2ccc(Cl)cc2)C(Cl)Cl)cc1,inactive,
